According to PubChem BioAssay (NCI):
Compounds without any hit were thinned out: in the full panel of roughly 79,000, 15% have a hit. Unmarked numbers belong to inactive results. The source made the active and inactive calls. No stated cut-off is given here; in the data, active means growth inhibition above about 70%; inactive means the rest.

Key:
[1] = NCI Yeast Anticancer Drug Screen. Data for the rad50 strain (AID 155);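 further: 0% = growth of vehicle-only cultures of the same strain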; conditions: S. cerevisiae rad50 strain growth inhibition; at 50.0 µM; hits give high values
In short: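 Readout: growth inhibition relative to vehicle-treated cultures. Compound exposure was carried out in a genetically defined yeast strain deficient in DNA damage repair.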

[2] = NCI Yeast Anticancer Drug Screen. Data for the mec2-1 strain (AID 157); conditions: S. cerevisiae mec2-1 strain, at 50.0 µM, hits give high values
In short: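 mec2-1 yeast strain, carrying an alteration in DNA damage repair or cell cycle control, was exposed to compounds; growth inhibition was measured relative to vehicle-treated controls.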

[3] = NCI Yeast Anticancer Drug Screen. Data for the sgs1 mgt1 strain (AID 161);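 further: 0% = growth of cultures given vehicle only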; conditions: S. cerevisiae sgs1 mgt1 strain, at 50.0 µM, hits give high values
In short: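 Growth of a repair-deficient yeast mutant was monitored after compound treatment and expressed as inhibition relative to vehicle-treated cultures.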

[4] = NCI Yeast Anticancer Drug Screen. Data for the cln2 rad14 strain (AID 165);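 further: 0% = growth equal to vehicle treated cultures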; conditions: S. cerevisiae cln2 rad14 strain, at 50.0 µM, hits give high values
In short: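 Yeast carrying cln2 and rad14 alterations (cell cycle control and DNA damage repair) were exposed to compounds. Growth inhibition was measured against vehicle-treated controls.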

[5] = NCI Yeast Anticancer Drug Screen. Data for the bub3 strain (AID 167); conditions: S. cerevisiae bub3 mutant strain, at 50.0 µM, hits give high values
In short: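 Readout: yeast growth inhibition, expressed relative to vehicle-only wells. The test organism is a mutant strain from a panel with lesions in DNA repair or checkpoint genes.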

[6] = NCI Yeast Anticancer Drug Screen. Data for the mlh1 rad18 strain (AID 175); conditions: S. cerevisiae mlh1 rad18 strain growth inhibition; at 50.0 µM; hits give high values
In short: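 Growth inhibition of the yeast strain was measured after compound exposure and expressed relative to vehicle-treated controls. The strain carries defined defects in DNA damage repair.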

Row | Compound | growth inhibition [1] | growth inhibition [2] | growth inhibition [3] | growth inhibition [4] | growth inhibition [5] | growth inhibition [6]
1 | CCCCN1C(=O)c2cc(=O)[nH]c(O)c2C1C (stereo unspecified) | -19.4% | 6.35% | -25.9% | -0.55% | -27.1% | 3.25%
2 | O=C1NC(O)c2cccc(F)c2O1 (stereo unspecified) | 20.4% | 6.3% | 43.4% | 31.5% | 6.7% | 58.9%
3 | CS(=O)(=O)O[C@H]1[C@H](O)c2ccccc2[C@@H]1N=[N+]=[N-] | 13.5% | 3.95% | -2.05% | -3% | -10.2% | -51.4%
4 | c1nc2c([nH]1)CNCC2 | -3.05% | -11.2% | -9.05% | -65.7% | -12.2% | 5%
5 | Cc1ccc(SS(=O)(=O)c2ccc([N+](=O)[O-])cc2)cc1 | 13.9% | 12.4% | 9.3% | -29.4% | -5.45% | 16.6%
6 | CC(C)CCCC(C)C1CCC2C3CC=C4CC(OP(=O)(O)OC5CCC6(C)C(=CCC7C6CCC6(C)C(C(C)CCCC(C)C)CCC76)C5)CCC4(C)C3CCC12C (stereo unspecified) | -7.55% | -23.8% | -3.65% | 7.8% | -7.6% | -5.5%
7 | O=C(O)C1CC(Br)C(Br)CC1C(=O)Nc1cccc2ccccc12 (stereo unspecified) | 11.8% | 6.45% | 2.85% | -39.3% | 1.3% | 32.1%
8 | O=C1/C(=C/c2ccccc2)CC/C1=C\c1ccccc1 | 5.35% | 17.6% | 31.8% | 20.2% | 19.8% | 3.85%
9 | Nc1nc(N)c2cc(S(=O)(=O)c3ccc(Cl)cc3)ccc2n1 | 21.9% | 36.1% | 12.5% | -12.2% | 17.8% | 28.6%
10 | CC(=O)Nc1nnc(C)o1 | -0.85% | -3.5% | -1.55% | -40.6% | 10.3% | -2.05%
11 | C=C(c1ccccc1)c1cccc2ccccc12 | -2.45% | 3.45% | -4.9% | 19.9% | -11.7% | 6.55%
12 | Cc1nc2ccccc2c(=O)n1NC(=O)c1ccc([N+](=O)[O-])cc1 | -43.4% | -26.4% | -13.5% | -21.4% | -10.8% | -19.1%
13 | Cn1c(=O)ccc2c1nc1ccccc1[n+]2[O-] | -6.25% | 4.65% | -6.7% | -30.8% | 4.75% | -11.8%
14 | O=C(OCCCCO)c1cc([N+](=O)[O-])cc([N+](=O)[O-])c1 | -12.8% | 13.9% | 0.1% | 0.7% | 12.1% | -27.9%
15 | C/C(=N\NC(N)=S)c1cc(C)c(C)cc1C | 34.3% | 5.55% | 50% | 17.2% | -7.95% | 65.8%
16 | Nc1ccc(S(=O)(=O)c2cnc(N)s2)cc1 | -4% | 4.25% | 27.8% | -3.25% | -11.2% | 11.4%
17 | OCCN(CCO)C(Cc1ccccc1)Cc1ccccc1 | -7.9% | -9.95% | -1.7% | -11.1% | 26.4% | -22.9%
18 | CC[n+]1ccc(/C=C\c2c(Cl)cccc2Cl)cc1 | -1.45% | -17.6% | 5.65% | 3% | 7.8% | 12.1%

Row | Compound | growth inhibition [1] | growth inhibition [2] | growth inhibition [3] | growth inhibition [4] | growth inhibition [5] | growth inhibition [6]
19 | C[N+]([O-])(Cc1ccccc1)c1ccccc1 (stereo unspecified) | -3.6% | -16.3% | -15.2% | -20.9% | -26.8% | 1.75%
20 | CN(C)CC1CCCCCC(Br)C1O (stereo unspecified) | -5% | 14.6% | -1.15% | -24.8% | -10.7% | 21.7%
21 | CN(C(=O)Cl)c1ccccc1 | 9.1% | -9.35% | 7.8% | 8.6% | 16.8% | 16.8%
22 | NC(=O)CCCC(=O)c1cccc([N+](=O)[O-])c1 | -14.2% | 2.2% | -16.9% | -42.9% | -1.25% | -25.4%
23 | COc1ccc(CCc2nccn2C)cc1OC | -69.3% | -54.9% | -34.7% | -16.4% | -7.95% | -32.2%
24 | COc1cccc(OC(=O)Nc2cccc(Cl)c2)c1 | 38.2% | 38.4% | 49.4% | 38.8% | 41.5% | 51.6%
25 | Nc1ccc(S(=O)(=O)OCCOc2ccccc2)cc1 | -2.85% | 7.6% | 2.6% | -4.2% | 18.7% | -7.3%
26 | C[N+](C)(C)CCOc1cccc(Br)c1 | 9.8% | 14.5% | 21.6% | 29.8% | 11.7% | 23.9%
27 | O=C([O-])c1cc(I)cc(I)c1[OH2+].O=C([O-])c1cc(I)cc(I)c1[OH2+].[Mn+2] | -1.55% | -19.4% | -6.2% | -23.7% | -46% | 5.8%
28 | O=C(O)C(Br)C(Br)C(=O)Nc1cccc(C(F)(F)F)c1 (stereo unspecified) | 17.4% | -5.55% | 14.9% | 0.6% | -2.15% | 24.4%
29 | Cc1cc(C)c(Br)c(C)c1 | 1.55% | 0.45% | -2% | -20.2% | -4.95% | -12.7%
30 | COc1ccc(/C(Cl)=C(\C=O)c2ccc(OC)c(OC)c2)cc1OC | 21.9% | 4.5% | -0.3% | -17.1% | -3% | -13.1%
31 | CCOC(=O)c1cccc(N)c1 | -9.6% | -22.2% | -25% | -6.35% | -12.5% | -6.8%
32 | CCOC(=O)c1ccc(N[C@@H]2c3cc4c(cc3C(c3cc(OC)c(O)c(OC)c3)[C@H]3C(=O)OCC32)OCO4)cc1 (stereo partly specified) | 85.6% (active) | 91.7% (active) | 89.2% (active) | 87.5% (active) | 88% (active) | 88.8% (active)
33 | CN(C)CC(c1ccccc1)C(O)(c1ccccc1)c1ccccc1 (stereo unspecified) | -5.65% | -2.75% | -1% | -45.9% | -18% | 3.05%
34 | Cc1cc2[nH]c(=O)n(C3OC(CO)C(O)C3O)c2cc1C (stereo unspecified) | -15.2% | 19.1% | 2.4% | -33.2% | -7.6% | -4.4%
35 | CC1=CN(c2ccccc2)S2=C1c1sc3c(c1N2c1ccc(Br)cc1)CCCC3 (stereo unspecified) | 0.9% | -21.9% | -27.5% | 14.4% | 3.15% | -52.2%
36 | O=C(NCC1=NCCN1)c1ccccc1 | 2.3% | -2.7% | -13.7% | 12% | 6.45% | 10.7%
